GDH-TPI counter-1: GDH-TPI coupling enzyme inhibitors, primary screen, artefact control for M. tuberculosis FBA inhibitor project, biochemical, absorbance, full deck. GDH-TPI coupled enzyme counterscreen, NADH absorbance. inhibition, % at 4.8 µM. hit rate 1.2% among 360,000; in the data active = inhibition above about 30%
UGM FP inh: M. tuberculosis UGM enzyme inhibitors, primary screen, biochemical, fluorescence polarization, single point; purified UGM, fluorescence polarization probe displacement; inhibition, % at 10 µM; hit rate 0.06% among 320,000; AID 504406, 2011; in the data active = inhibition above about 10%, passing the limit was not always enough
Target sequence (P9WIQ1 whole entry, looked up): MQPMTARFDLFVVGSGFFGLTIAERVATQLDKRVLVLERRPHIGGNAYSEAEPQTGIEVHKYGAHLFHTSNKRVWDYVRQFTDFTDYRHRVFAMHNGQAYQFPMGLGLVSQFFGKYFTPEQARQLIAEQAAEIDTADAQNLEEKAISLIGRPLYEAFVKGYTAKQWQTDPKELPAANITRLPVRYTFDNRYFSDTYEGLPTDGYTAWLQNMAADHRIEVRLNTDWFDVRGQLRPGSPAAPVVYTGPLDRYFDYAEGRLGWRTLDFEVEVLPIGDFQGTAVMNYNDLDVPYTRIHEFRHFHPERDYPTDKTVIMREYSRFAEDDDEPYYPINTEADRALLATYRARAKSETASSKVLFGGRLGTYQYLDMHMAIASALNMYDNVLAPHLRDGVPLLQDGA
SSB-PriA inh: inhibitors of Klebsiella pneumoniae PriA binding to SSB C-terminal tail, primary screen, biochemical, AlphaScreen. AlphaScreen SSBct-PriA binding, biotinylated peptide. inhibition, % at 33 µM. PriA–SSB C-terminal tail interaction (Klebsiella pneumoniae). hit rate 0.6% among 430,000; in the data active = inhibition mostly above about 37%, no sharp cut-off; inactive = mostly below about 20%
Mtb bLac sens: beta-lactam sensitization of Mtb H37Rv, H37Rv. inhibition, % at 25 µM. hit rate 0.27% among 330,000. M. tuberculosis H37Rv growth with meropenem, percent inhibition; call rule not given here;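 note: growth measured after seven days incubation then overnight dye step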
Mtb FBA inh: Mtb FBA enzyme inhibitors, primary screen, biochemical, fluorescence, strain H37Rv. Fructose-bisphosphate aldolase (Mycobacterium tuberculosis (strain ATCC 25618 / H37Rv)), …. hit rate 2.3% among 360,000. inhibition, % at 1 µM. purified M. tuberculosis FBA, fluorescence read-out
Target sequence (P9WQA3 whole entry, looked up): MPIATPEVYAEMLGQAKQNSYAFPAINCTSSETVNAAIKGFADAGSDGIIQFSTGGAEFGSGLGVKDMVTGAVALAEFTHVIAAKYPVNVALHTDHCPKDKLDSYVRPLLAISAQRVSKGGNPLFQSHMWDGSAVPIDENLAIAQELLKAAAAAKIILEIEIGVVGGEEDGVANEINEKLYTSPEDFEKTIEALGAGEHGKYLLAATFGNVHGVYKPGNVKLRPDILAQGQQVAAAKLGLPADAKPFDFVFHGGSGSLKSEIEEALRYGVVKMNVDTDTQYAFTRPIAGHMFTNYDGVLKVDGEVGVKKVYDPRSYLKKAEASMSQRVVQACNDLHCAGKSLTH
Rv3671c protease: Rv3671c serine protease inhibitors, primary screen, biochemical, fluorescence polarization, M. tuberculosis H37Rv. P9WHR9. inhibition, % at 5.96 µM. hit rate 0.048% among 320,000. AID 2606, 2010; in the data active = inhibition above about 38%;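 note: extracellular domain of Rv3671c used as enzyme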
Mtb FBA inh conf: M. tuberculosis aldolase blockers, biochemical, fluorescence, strain H37Rv, confirmation; hit rate 78% among 5,600; AID 651616, 2012; purified M. tuberculosis FBA, fluorescence read-out; shares compounds with Mtb FBA inh; inhibition, % at 1 µM
GDH-TPI counter-2: GDH-TPI coupling enzyme inhibitors, artefact control for M. tuberculosis FBA inhibitor project, biochemical, fluorescence, high throughput. shares compounds with Mtb FBA inh. GDH-TPI coupled enzyme counterscreen. inhibition, % at 1 µM. hit rate 81% among 5,600. AID 652141, 2013; in the data active = inhibition above about 10%
Large screens that a line does not name were inactive (follow-up assays come after a bar, where shown). This is a sample that favours compounds with a hit; in the whole collection about 3.2% have one here. Cut-off read from the data, not from the text of the source, unless noted: active = inhibition above about 27%; inactive = the rest.

Cc1ccc2[nH]c(=O)c3cc(C(=O)N(C)Cc4ccco4)sc3c2c1	Mtb FBA inh 51 | Mtb FBA inh conf 187 | GDH-TPI counter-2 135
Cc1c(C)c2c(OCC(=O)NCc3cccnc3)cc3c(c2oc1=O)CCC(C)(C)O3	Mtb FBA inh 57 | Mtb FBA inh conf 69 | GDH-TPI counter-2 52
Cc1c(C)c2ccc(OCC(=O)N3CCC(C(=O)O)(c4ccccc4)CC3)c(C)c2oc1=O	Mtb FBA inh 99 | Mtb FBA inh conf 103 | GDH-TPI counter-2 91
Cc1csc2nc3ccccc3c(=O)n12	Mtb FBA inh 39 | Mtb FBA inh conf 67 | GDH-TPI counter-2 38
CN(Cc1c(C(=O)NN=Cc2cccc(Cl)c2)nnn1-c1nonc1N)c1ccccc1	none (no result: GDH-TPI counter-1, UGM FP inh, Mtb bLac sens, Mtb FBA inh, Rv3671c protease)
COc1ccc(NC2=Nc3cccc4cccc2c34)cc1OC	none
CCOC(=O)c1c(NC(=O)COC(=O)c2nccnc2N)sc(C(=O)N(C)C)c1C	Mtb FBA inh 48 | Mtb FBA inh conf active | GDH-TPI counter-2 active
NS(=O)(=O)c1ccc(NC(=O)CCCn2nc(-c3ccc(Cl)cc3)ccc2=O)cc1	none (no result: GDH-TPI counter-1, UGM FP inh, Mtb bLac sens, Mtb FBA inh, Rv3671c protease)
Cc1ccc(-c2csc3ncnc(Nc4ccc5ccccc5c4)c23)cc1C	none (no result: GDH-TPI counter-1, UGM FP inh, Mtb bLac sens, Mtb FBA inh, Rv3671c protease)
Cc1cc(N2CCN(C)CC2)n2cc(-c3ccc(F)cc3)nc2n1	Mtb FBA inh 69 | Mtb FBA inh conf 41 | GDH-TPI counter-2 37
Cc1cc(=O)oc2c3c(cc(OCC(=O)N[C@@H](CC(C)C)C(=O)O)c12)OC(C)(C)CC3	Mtb FBA inh 39 | Mtb FBA inh conf 39 | GDH-TPI counter-2 35
N#Cc1nc(-c2ccco2)oc1NCc1cccnc1	none
O=C(NCCNc1cc(Nc2ccccn2)ncn1)c1cnccn1	none (no result: GDH-TPI counter-1, UGM FP inh, Mtb bLac sens, Mtb FBA inh, Rv3671c protease)
c1ccc(COn2c(-c3ccccc3)nc3c2CCc2nonc2-3)cc1	Mtb FBA inh 53 | Mtb FBA inh conf 107 | GDH-TPI counter-2 93
O=C(CSc1nc2scc(-c3ccccc3)c2c(=O)n1-c1ccccc1)NCc1ccco1	none (no result: GDH-TPI counter-1, UGM FP inh, Mtb bLac sens, Mtb FBA inh, Rv3671c protease)
COc1ccc(C2CC(c3ccccc3OC(C)=O)=NN2C(=O)/C=C/c2ccccc2)cc1 (stereo not drawn)	none
CCCCC1C(C#N)=C(C)NC2=C1C(=O)CC(C)(C)C2 (stereo not drawn)	Mtb FBA inh 57 | Mtb FBA inh conf 63 | GDH-TPI counter-2 45
CCC(CNC(=O)c1cccc(C(F)(F)F)c1)(OC)c1ccccc1 (stereo not drawn)	none (no result: GDH-TPI counter-1, UGM FP inh, Mtb bLac sens, Mtb FBA inh, Rv3671c protease)
C/C(=N\Nc1ccccc1)c1cc2ccccc2oc1=O	Mtb FBA inh 65 (no result: SSB-PriA inh) | Mtb FBA inh conf inactive | GDH-TPI counter-2 inactive
Clc1ccc(/C=C/c2nc3ccccc3[nH]2)c(Cl)c1	Mtb FBA inh 63 | Mtb FBA inh conf 60 | GDH-TPI counter-2 44
CCCc1cc(=O)n2[nH]c(C)c(-c3ccccc3)c2n1	Mtb FBA inh 27 | Mtb FBA inh conf inactive | GDH-TPI counter-2 inactive
CCc1ccc(-c2cc(C)no2)cc1S(=O)(=O)Nc1ccc(C)cn1	Mtb FBA inh 31 | Mtb FBA inh conf inactive | GDH-TPI counter-2 inactive
CCOCCCN(Cc1ccco1)C(=O)c1cc2c(=O)[nH]c3ccc(C)cc3c2s1	Mtb FBA inh 32 | Mtb FBA inh conf inactive | GDH-TPI counter-2 inactive
Clc1ccc(/C=C/c2nc3ccccc3[nH]2)cc1	GDH-TPI counter-1 39, Mtb FBA inh 53 | Mtb FBA inh conf active | GDH-TPI counter-2 124
COc1ccc(C(CCN2CCN(c3ccccc3)CC2)c2c(OC)cc(OC)c3c(-c4ccccc4)cc(=O)oc23)cc1 (stereo not drawn)	none
O=C(c1ccccc1)n1ccc(-c2cnc(-c3ccccc3)s2)n1	Mtb FBA inh 95 | Mtb FBA inh conf 73 | GDH-TPI counter-2 58
Cc1cc(=O)oc2cc(OCC(=O)NCc3ccco3)ccc12	none
COc1cccc(/C=C/C(=O)OCC(=O)c2c(N)n(C)c(=O)n(C)c2=O)c1	Mtb FBA inh 63 | Mtb FBA inh conf 86 | GDH-TPI counter-2 59
Cc1c(C)c2c(OCC(=O)NCc3ccco3)cc3c(c2oc1=O)CCC(C)(C)O3	Mtb FBA inh 34 | Mtb FBA inh conf active | GDH-TPI counter-2 active
CC(=O)Nc1ccc(C2CC(c3ccc(Cl)cc3)=NN2c2ccccc2)cc1 (stereo not drawn)	none
C(=C\c1ccco1)/C1=NN(c2ccccc2)C(c2ccco2)C1 (stereo not drawn)	Mtb FBA inh 40 | Mtb FBA inh conf active | GDH-TPI counter-2 active
CC(CC(=O)Nc1ccccn1)=NNC(=O)c1cnccn1	none (no result: GDH-TPI counter-1, UGM FP inh, Mtb bLac sens, Mtb FBA inh, Rv3671c protease)
Cc1ccccc1/C=C1\OC(=O)c2ccccc21	none
Cc1ccc(N2N=C(c3ccc(F)cc3)CC2c2ccco2)cc1 (stereo not drawn)	Mtb FBA inh 62 | Mtb FBA inh conf 112 | GDH-TPI counter-2 96
O=C(Nc1ccccc1)c1cccc(=O)o1	GDH-TPI counter-1 33, Mtb FBA inh 52 | Mtb FBA inh conf 197 | GDH-TPI counter-2 174
O=c1[nH]c2ccccc2nc1-c1ccccc1	GDH-TPI counter-1 31, Mtb FBA inh 45 | Mtb FBA inh conf 79 | GDH-TPI counter-2 76
COC(=O)c1ccc2c(c1)C(C)(C)C(/C=C/c1ccccc1O)=[N+]2C	none
COc1ccc(OC)c(/C=N/NC(=O)CNC(=O)c2ccc(S(=O)(=O)N3CCCC3)cc2)c1	Mtb FBA inh 36 (no result: SSB-PriA inh) | Mtb FBA inh conf 165 | GDH-TPI counter-2 121
N#Cc1nnn2c1nc(N)c1c(F)cccc12	Mtb FBA inh 32 | Mtb FBA inh conf 170 | GDH-TPI counter-2 143
CN1c2cccc3cccc(c23)N(C)C1(C)C	Mtb FBA inh 72 | Mtb FBA inh conf inactive | GDH-TPI counter-2 inactive
Cc1ccc(-c2cc(-c3ccc(C)cc3)[n+](-c3ccccc3)c(-c3ccc(C)cc3)c2)cc1	none
Cc1ccc2nc(N3CCN(C(=O)CCCC(=O)O)CC3)nc(-c3ccccc3)c2c1	Mtb FBA inh 32 | Mtb FBA inh conf 73 | GDH-TPI counter-2 38
COc1ccc(-c2noc(-c3c(SC)nn(CC(=O)Nc4ccc(C)c(F)c4)c3N)n2)cc1	none (no result: GDH-TPI counter-1, UGM FP inh, Mtb bLac sens, Mtb FBA inh, Rv3671c protease)
CCC(=NNC(=O)CSc1ncccn1)c1ccc2c(c1)OCCO2	none (no result: GDH-TPI counter-1, UGM FP inh, Mtb bLac sens, Mtb FBA inh, Rv3671c protease)
CCOC(=O)C1CC(c2ccccc2)=NN1c1ccccc1 (stereo not drawn)	Mtb FBA inh 72 (no result: UGM FP inh, SSB-PriA inh, Mtb bLac sens, Rv3671c protease) | Mtb FBA inh conf 35 | GDH-TPI counter-2 28
